Laboratory results from PubChem BioAssay (NCI).
About 83,000 compounds went through this panel and 20% of them were active in at least one assay; those are over-represented in the sample as a whole.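 Growth was measured after 48 h exposure to one concentration of compound in 96-well plates. Values under 10 count as active.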 Values without a mark were called inactive. The source made the active and inactive calls.

Assays:
Assay in all cases: NCI-60 one-dose screen, 48 h (100 = growth as untreated, 0 = no growth, -100 = all killed)
Settings in all cases: 10 µM unless noted
NCI-H23 lung = system: NCI-H23 lung
NCI-H226 lung = system: NCI-H226 lung
NCI-H322M lung = system: NCI-H322M lung
HOP-62 NSCLC = system: HOP-62 NSCLC
NCI-H460 lung = system: NCI-H460 lung
NCI-H522 lung = system: NCI-H522 lung
A549/ATCC NSCLC = system: A549/ATCC NSCLC
786-0 renal = system: 786-0 renal
COLO 205 colon = system: COLO 205 colon
HOP-92 NSCLC = system: HOP-92 NSCLC

Row | Compound | growth (NCI-H23 lung) | growth (NCI-H226 lung) | growth (NCI-H322M lung) | growth (HOP-62 NSCLC) | growth (NCI-H460 lung) | growth (NCI-H522 lung) | growth (A549/ATCC NSCLC) | growth (786-0 renal) | growth (COLO 205 colon) | growth (HOP-92 NSCLC)
1 | CN1CCN(C(=O)c2c3c(n4ccccc24)C(=O)c2ncccc2C3=O)CC1 | 26.8% | 69.5% | 47.2% | 27.3% | 16.4% | 51.7% | 51.3% | 56.3% | 78.2% | –
2 | CC(=O)C(C)Cc1cc2c(cc1C)C(C)(C)CCC2(C)C (stereo not drawn) | 95.3% | 99.5% | 97.8% | 82.4% | 107% | 85.3% | 79.2% | 95.2% | 105% | –
3 | Cc1cc(NCc2cc(Nc3ccnc4cc(Cl)ccc34)ccc2F)nc(N2CCN(C)CC2)n1 | 39.3% | 64.1% | 33.8% | 6.67% (active) | -45.3% (active) | -30.8% (active) | 23% | -69.7% (active) | -73.4% (active) | –
4 | Cn1c(=O)c2[nH]c(NN)nc2n(C)c1=O | 107% | 106% | 118% | 120% | 101% | 99.9% | 106% | 98.7% | 109% | –
5 | CC(C)Sc1nc(NNC(N)=S)c(C#N)c(-c2ccc(F)cc2)n1 | 102% | 94.7% | 99.1% | 101% | 102% | 85.2% | 92.5% | 90.5% | 106% | –
6 | Clc1cccc(Cl)c1/C=C/c1cc(/C=C/c2c(Cl)cccc2Cl)[nH]n1 | 43.6% | 30.6% | 38.2% | 49.7% | 11.4% | -9.35% (active) | 38.7% | 23.1% | 17.7% | –
7 | C#Cc1cccc(NC(=O)c2ccc(NC(=O)CCl)cc2)c1 | -55.2% [8.25 µM] (active) | 8.52% [8.25 µM] (active) | 86.6% [8.25 µM] | 10.7% [8.25 µM] | -24.6% [8.25 µM] (active) | – | 59.1% [8.25 µM] | -50.8% [8.25 µM] (active) | -66.9% [8.25 µM] (active) | –
8 | CC1(C)OC2C(CO[Si](C)(C)C(C)(C)C)OC(n3c(I)c(C#C[Si](C)(C)C)c(=O)[nH]c3=O)C2O1 (stereo not drawn) | 76.9% | 103% | 106% | 99.1% | 106% | 90% | 94.9% | 93.9% | 111% | –
9 | N=C1C(c2nc(-c3ccc(Br)cc3)cs2)=C(O)CN1Cc1cccnc1 | 81.9% | 98.8% | 50.2% | 43.6% | 66.7% | 68.4% | 60.6% | 35.2% | 87.5% | –
10 | COc1ccc(-c2nc3ccc4[nH]ncc4c3c3c2CCCC3)cc1B(O)O | 72.2% | 61.2% | 63.4% | 51.3% | 35.3% | 48.1% | 53.7% | 63.6% | 45.8% | –
11 | CCCCC1CCCCN1C(=O)OCC (stereo not drawn) | 102% | 121% | 101% | 103% | 107% | 94.1% | 95.1% | 93% | 102% | –
12 | C[n+]1cc2c3c(ccc2c2ccc4cc5c(cc4c21)OCO5)OCO3 | -67% (active) | -87.7% (active) | -93.8% (active) | -83.8% (active) | -54.7% (active) | -74.2% (active) | -86.2% (active) | -87.5% (active) | -84.5% (active) | –
13 | CCCCCc1nc2c(c3c1CCCC3)CCCC2 | – | 88.6% | 78.3% | 77.6% | 83% | 44.6% | 72.6% | 85% | 89.4% | 56.2%
14 | CC(C)CCC[C@@H](C)[C@H]1CC[C@H]2[C@@H](Nc3ccc(O)cc3)CCC[C@]12C | – | 105% | 105% | 108% | 104% | -42.6% (active) | 95.5% | 109% | 95.5% | 136%
15 | COc1ccc(-c2cc(-c3ccc(Nc4nc(Nc5ccc(Cl)cc5)nc(Nc5ccc(Cl)cc5)n4)cc3)nc(N)c2C#N)cc1 | – | 9.85% (active) | 113% | 86.8% | 57.6% | 83.4% | 37% | 41.6% | 5.26% (active) | –
16 | O=C(c1ccccc1)N1N=C(c2ccccc2)CC1c1nnc2n(Cc3ccccc3)c(=O)c3c4c(sc3n12)CCCC4 (stereo not drawn) | – | 110% | 89.4% | 98% | 107% | 91.6% | 89.3% | 101% | 117% | 95.3%
17 | COC1=C(OC)C(=O)C(OC)=C(OC)C1=O | – | 93.6% | 95.7% | 112% | 108% | 108% | 90% | 99.3% | 113% | 103%
18 | COc1ccc(-c2nc3sccn3c2-c2cc(-c3cc(OC)c(OC)c(OC)c3)on2)cc1 | – | 116% | 102% | 106% | 78.3% | 87.9% | 104% | 96.6% | 94.2% | -17.4% (active)
19 | COc1cc(C2CC(=O)Nc3c2c(C)nn3-c2nc3ccccc3[nH]2)c(OC)c(OC)c1OC (stereo not drawn) | – | 89.7% | 95.2% | 44.3% | 39% | 33.3% | 43.2% | 27.6% | 41.2% | 75.7%
20 | COc1ccc(/C=N\NC(=O)c2cc(-c3ccc(Br)cc3)n(-c3ccc(S(N)(=O)=O)cc3)n2)cc1 | – | 77.8% | 63.1% | 48% | 38.5% | 18.9% | 52.1% | 66.9% | 62.2% | 46.8%
21 | O=c1[nH][n+](-c2ccc(Cl)cc2)no1 | – | 87.2% | 75.6% | 82.7% | 44.1% | 59.2% | 62.1% | 61.2% | 77.9% | 95.1%
22 | NS(=O)(=O)c1cnccc1Sc1ccncc1S(N)(=O)=O | – | 95.2% | 124% | 91.7% | 108% | 115% | 109% | 100% | 98.8% | 92.1%
23 | O=C(/C=C/c1ccc(Cl)nc1)c1ccc(Cl)cc1Cl | – | 103% | 99.8% | 106% | 98% | 38.7% | 94.4% | 86.8% | 111% | 110%
24 | CC1CC2Oc3ccc(Cl)cc3C(=O)N2O1 (stereo not drawn) | – | 99.3% | 126% | 101% | 108% | 108% | 98% | 104% | 108% | 86.4%
25 | O=C1/C(=C/c2ccccc2)CCc2nc3ccccc3c(/C=C/c3ccc(Cl)cc3)c21 | – | 92.3% | 94.6% | 110% | 93.4% | 71.1% | 93.5% | 99.8% | 104% | 79.8%
